Bioassay records as filed in PubChem BioAssay.
Lassa entry inh: inhibitors of Lassa virus binding or cell entry; 300,000 compounds, 1.2% hits; Potency, µM (doses to about 37.9 µM), without a hit: at the highest dose activity change, negative = inhibition, most hits filed as inhibitors; AID 540256; Lassa virus pseudotype entry inhibition, cell reporter; calls by dose curve; tested in HEK293 cells; also: potency is read from the fitted curve at half-maximal effect; nearly all actives have a fitted effect of over 50% in size
Marburg entry inh: inhibitors of Marburg virus binding or cell entry; Marburg virus pseudotyped entry inhibition, cell reporter; Potency, µM (top dose mostly 37.8 µM), for the others: at the top dose activity change, negative = inhibition, hits mostly inhibitors; 300,000 compounds, 1.8% hits; AID 540276; calls by dose curve; tested in HEK293 cells; also: potency is read from the fitted curve at half-maximal effect
HCMV inh: inhibitors of human cytomegalovirus. HFF cells, HCMV-luciferase reporter, 72 h; hits give low values. activity change, negative = inhibition, % at 57.5 µM. 410,000 compounds, 4.5% hits. AID 1259415; in the data active = activity change below about -60%; inconclusive = no clear call, values can overlap the other calls; inactive = above about -39%
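Luciferase read-out from HCMV-luciferase-infected HFFs (MOI 1 PFU/cell) 72 h post infection at 37C; compounds added after 16 h cell attachment; activity normalized between buffer-only basal and Salinomycin (10uM) inhibitor controls.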
Vaccinia Venus: vaccinia inhibition (Venus reporter); 330,000 compounds, 0.46% hits; Potency, µM (highest dose often 36.5 µM), inactives show at the top dose activity change, negative = inhibition, actives largely listed as inhibitors; Vaccinia virus Venus reporter expression, fluorescence; calls by dose curve; tested in A549 cells; also: potency is read from the fitted curve at half-maximal effect; nearly all actives have a fitted effect of over 30% in size
FMDV antiviral: antivirals against foot and mouth disease virus. 410,000 compounds, 1.2% hits. FMDV antiviral cell-based qHTS. Potency, µM (top dose mostly 57.9 µM), for the others: top-dose activity change, negative = inhibition, usual class: inhibitors; calls by dose curve; tested in HEK293T cells; also: read-out not given here; potency is read from the fitted curve at half-maximal effect; nearly all actives have a fitted effect of over 45% in size
VACV mCherry inh: inhibitors of vaccinia virus infection (mCherry reporter signal); AID 720579; Vaccinia virus mCherry reporter infection, fluorescence; Potency, µM (titrated, usually from 36.5 µM), for inactives: at the top dose activity change, negative = inhibition, usual class: inhibitors; 310,000 compounds, 0.63% hits; calls by dose curve; tested in A549 cells; also: potency is read from the fitted curve at half-maximal effect; nearly all actives have a fitted effect of over 35% in size
* marks the source's active call; other numbers are inactive results; i = inactive; ? = inconclusive; . = no result shown; + = active, no number; ! = a repeat was not active; [ ] = another dose, or the depositor's remark. Shown are actives, neighbours in structure and some others; about 6.5% of the full set was active somewhere. % is scaled to controls: 0 for no effect and ±100 for the full control effect.

SMILES	Lassa entry inh	Marburg entry inh	HCMV inh	Vaccinia Venus	FMDV antiviral	VACV mCherry inh
CCc1ccc(NC(=O)CSc2ccc3nnc(CCNS(=O)(=O)c4ccc(OC)cc4)n3n2)cc1	-2.4%[46.1 µM]	.	-12.1	-6.1%	3.2%	-3.9%
CC(C)(C)c1ccc(CN(Cc2ccccc2)C(c2ccccn2)c2nnnn2C(C)(C)C)cc1 (centres undefined)	5.62µM*	?	-28.9	-7.3%	-21.5%	-13.9%
CCC(=O)N1CCc2cc(S(=O)(=O)CCC(=O)N3CCN(c4ccc(Cl)cc4)CC3)ccc21	-7.7%[46.1 µM]	?	-76.6*!	-27.9%[7.34 µM]	?	-5.5%[7.34 µM]
O=c1c([N+](=O)[O-])c(N2CCOCC2)c2ccccc2n1Cc1ccccc1	?	-1.7%[46.1 µM]	-66.7*	-13.3%	?	-22.4%
S=c1[nH]nc(CN2CCCCC2)n1Cc1ccccc1	?	1.7%[46.1 µM]	-81.9*	-0.4%	-13.2%	i
O=C(O)C1=CC(c2ccc(Br)cc2)n2ncnc2N1 (centres undefined)	20.0%[46.1 µM]	1.5%[46.1 µM]	-20.8	-6.9%	-19.9%	-3.2%
O=C(CC(c1ccccc1)c1ccccc1O)N1CCCCC1 (centres undefined)	.	.	-82.1*	.	20.2%	.
COc1ccc(C(NC(C)=O)c2ccc3cccnc3c2O)c(OC)c1 (centres undefined)	6.31µM*	?	.	?	0.0%	.
CC(=O)C1=C(C)N(Cc2ccccc2)C(=O)N[C@H]1c1ccc(Br)cc1	.	-0.3%[14.2 µM]	.	.	.	.
O=[N+]([O-])c1ccc(Sc2nnnn2-c2ccccc2)nc1	?	12.6µM*	-88.1*	-22.4%	22.4µM*	-25.8%
Cc1cccc(C(=O)Nc2ccc3nc(SCCOc4ccccc4)sc3c2)c1	7.5%[46.1 µM]	-20.2%[46.1 µM]	-11.4	-14.7%	-20.8%	-15.2%
O=C(Nc1cc(C(=O)N2CCN(CCO)CC2)c2c(c1)ncn2C1CCCC1)c1ccccc1	.	.	.	0.0%	-11.8%	-3.0%
Cc1sc(NC(=O)c2sc3nc4c(C)cccc4cc3c2N)c(C#N)c1C	3.5%	?	-10.1	14.1%	0.7%	1.9%
CCC(=NCc1ccco1)c1c(O)n(-c2ccc(C)cc2)c(=O)[nH]c1=O	0.58µM*	?	-9.4	.	-17.0%	.
CN1[C@@H]2CC[C@H]1CC(OC(=O)[C@@H](O)c1ccccc1)C2 (some centres undefined)	.	27.5%	.	.	.	.
Cc1cnc(NC(=O)CCCc2nc3ccccc3s2)s1	?	?	-101.1*	5.62µM*	13.2%	.
COc1ccc(/C=C(/C#N)C(=O)Nc2cccc([N+](=O)[O-])c2)cc1C(=O)O	-2.7%[46.1 µM]	-8.8%[46.1 µM]	-101.8*	-4.3%	-17.1%	i
CSc1nc2ccsc2c(=O)n1-c1ccccc1	-7.4%[46.1 µM]	-21.6%[46.1 µM]	-26.4	-15.8%	-12.5%	i
CN=C1N[C@H](c2ccccc2)N(c2ccccc2)S1	.	.	.	.	52.4%	.
COc1cc(CCC(=O)Nc2ccc(C)c(S(=O)(=O)N3CCCCCC3)c2)cc(OC)c1OC	?	?	-70.0*	-26.7%	17.8µM*	?
Cc1ccc(C2C3=C(CC(C)(C)CC3=O)N=C3c4ccccc4C(=O)C32)cc1 (centres undefined)	?	?	-67.9*	-27.2%	?	?
Cc1ccc(/C=N/NC(=O)CSc2nc3ccccc3c(=O)n2-c2ccccc2C)s1	?	?	-68.9*	-13.6%	-7.9%	-23.0%
CC1CCN(c2ccccc2NC(=O)c2ccc([N+](=O)[O-])o2)CC1	.	-10.9%[46.1 µM]	-9.7	9.4%	-2.0%	14.1%
CCN(CC)S(=O)(=O)c1cccc(NC(=O)c2ccc(Br)cc2)c1	-25.8%	-45.6%[46.1 µM]	?	-25.4%	25.1µM*	?
O=C(Cc1cccs1)Nc1cccc(C(=O)Nc2ccc(C(=O)O)cc2)c1	6.0%	22.8%[46.1 µM]	8.3	-11.3%	?	2.2%
COc1ccccc1-c1cc(C(F)(F)F)nc(S(=O)(=O)CCCC(=O)Nc2ccccc2F)n1	?	?	-102.5*	-14.5%[7.34 µM]	?	-22.6%[7.34 µM]
Cc1ccc(Nc2nc(N)nc(CCl)n2)c(C)c1	.	.	-102.7*	.	15.9%	.
CC(C)[C@H](CO)Nc1nc(Nc2cccc(Cl)c2)c2ncn(C(C)C)c2n1	.	.	.	.	-19.2%	.
COc1ccc(-c2noc(CN(C(=O)COc3cc(C)c(Br)c(C)c3)C(C)C)n2)cc1	-22.3%[46.1 µM]	?	?	-14.2%	-20.4%	i
